Screening results as filed in PubChem BioAssay.
Compounds with a hit are over-represented: about 11% of the library has one in this group of screens.
SW480 rereplic: A quantitative high throughput screen for small molecules that induce DNA re-replication in SW480 colon adenocarcinoma cells; 1.8% of 340,000 active; Potency, µM (highest dose often 46.1 µM), without a hit: top-dose re-replication activation, most hits filed as activators; SW480 DNA re-replication, Hoechst DNA content imaging, 48 h; note: potency is the fitted concentration of half-maximal effect; % of control where 0% means no effect; nearly all actives have a fitted effect of over 55% in size
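First, 250 cells per well were seeded. Next, compound or vehicle (23 nL) was pinned in, plates sat 48 hr at 37 C. Finally Hoechst was added for 40 min before fluorescence scanning.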
RORg inh: qHTS for inhibitors of ROR gamma transcriptional activity. Nuclear receptor ROR-gamma (Mus musculus), P51450. Drosophila S2 Gal4-RORgamma UAS-luciferase reporter, 20 h. Potency, µM (top dose mostly 53.6 µM), for inactives: at the top dose activity change, negative = inhibition, most hits filed as inhibitors. 5.4% of 310,000 active. AID 2551, 2010; note: potency is the fitted concentration of half-maximal effect; % is set by controls: 0 for no effect and ±100 for the full control effect; nearly all actives have a fitted effect of over 60% in size
Target sequence (P51450 whole entry, looked up, the tested form may be a part): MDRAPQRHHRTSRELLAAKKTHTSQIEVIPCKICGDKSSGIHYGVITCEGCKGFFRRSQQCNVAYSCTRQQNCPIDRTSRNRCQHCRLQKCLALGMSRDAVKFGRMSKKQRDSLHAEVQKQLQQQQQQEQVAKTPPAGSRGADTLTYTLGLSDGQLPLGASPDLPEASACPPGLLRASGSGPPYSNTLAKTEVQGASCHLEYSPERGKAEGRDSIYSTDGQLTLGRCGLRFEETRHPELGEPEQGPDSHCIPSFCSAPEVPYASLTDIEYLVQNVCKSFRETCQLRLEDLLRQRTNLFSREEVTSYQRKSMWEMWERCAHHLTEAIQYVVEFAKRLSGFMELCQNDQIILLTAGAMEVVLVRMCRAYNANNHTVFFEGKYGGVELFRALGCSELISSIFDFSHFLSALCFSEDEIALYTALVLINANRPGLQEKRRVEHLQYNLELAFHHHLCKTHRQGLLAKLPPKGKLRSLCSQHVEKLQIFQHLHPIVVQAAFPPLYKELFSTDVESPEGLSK
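Luciferase reporter read in Schneider cells carrying Gal4-RORγ (mouse) and UAS-Photinus luciferase; cells given compound 1 h before 700 uM copper sulfate induction, then incubated 20 h at ambient temperature.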
MCF10A rerep: A quantitative high throughput screen for small molecules that induce DNA re-replication in MCF 10a normal breast cells; MCF 10A DNA re-replication, Hoechst nuclear intensity, 48 h; Potency, µM (series often up to 46.1 µM), for inactives: top-dose activity, positive = re-replication, most hits filed as activators; 2.9% of 350,000 active; note: potency is the fitted concentration of half-maximal effect; % of control where 0% means no effect; nearly all actives have a fitted effect of over 50% in size
IL1B secr inh: qHTS for Inhibitors of Inflammasome Signaling: IL-1-beta AlphaLISA Primary Screen. THP-1 LPS/ATP IL-1B secretion, AlphaLISA, 16 h; active compounds read low. activity change, % at 57.5 µM. 4.7% of 360,000 active. AID 743279, 2014; in the data active = activity change below about -50%; inconclusive = mostly about -30% to -49%; note: % is set by controls: 0 for no effect and ±100 for the full control effect
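Secreted IL-1B measured by AlphaLISA bead assay after 16 h compound exposure of THP-1 cells; compounds (final up to 57.5 uM) added 1 h before LPS (250 ng/mL) and ATP (1.25 mM) stimulation; lower signal means less secretion.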
VP16 counter: VP16 counterscreen qHTS for inhibitors of ROR gamma transcriptional activity. Drosophila S2 Gal4-VP16 UAS-luciferase, luminescence, 20 h. Potency, µM (top dose mostly 53.6 µM), for inactives: at the top dose activity, negative = inhibition, hits mostly inhibitors. 3.5% of 310,000 active. AID 2546, 2010;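 note: Gal4-VP16 expression switched on by copper sulfate through the metallothionein promoter; potency is the fitted concentration of half-maximal effect; % is set by controls: 0 for no effect and ±100 for the full control effect; nearly all actives have a fitted effect of over 50% in size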
Starred values were filed as active, the others as inactive; [ ] = another dose, or the depositor's remark. Unless noted, calls come from the whole dose curve; as a rule, active = well fitted curve in the direction sought with a large enough effect; inconclusive = small, poorly fitted or top-dose-only effect, or another doubt; inactive = no such curve, though single readings can be large; an effect the other way counts as inactive or inconclusive.

CN(C)CCN(C)C1CN(Cc2ccc(F)cc2)S(=O)(=O)C1 (stereo unspecified) was read as IL1B secr inh 0.0.
For O=C(NC(NC(=S)Nc1ccc(F)c([N+](=O)[O-])c1)C(Cl)(Cl)Cl)C(c1ccccc1)c1ccccc1 (stereo unspecified) the results were RORg inh 3.98µM* and VP16 counter 5.01µM*.
Cc1cc(N/N=C/c2cccc(Cl)c2)nc(-n2nc(C)cc2C)n1 was read as SW480 rereplic inconclusive, RORg inh 0.0708µM*, MCF10A rerep inconclusive, IL1B secr inh 7.7 and VP16 counter 1.26µM*.
For Cc1ccc(NC(=S)NC(=O)c2ccccc2)cc1NC(=S)NC(=O)c1ccccc1 the results were SW480 rereplic 6.7%, RORg inh 1.41µM*, MCF10A rerep 10.5%, IL1B secr inh 38.7 and VP16 counter 7.08µM*.
For CCOC(=O)[C@H]1[C@H]2COc3ccc(Br)cc3[C@@H]2N2C(=O)c3ccc(F)cc3NC(=O)[C@@]12C the results were SW480 rereplic 25.4%, MCF10A rerep 9.0% and IL1B secr inh 0.0.
For CCOC(=O)/C=c1\s/c(=C\c2c(OC)ccc3ccccc23)c(=O)n1CC(=O)NCC1CCCO1 (stereo unspecified) the results were SW480 rereplic 5.8µM*, RORg inh -7.8%, MCF10A rerep 1.16µM*, IL1B secr inh 31.4 and VP16 counter -1.4%.
Screening CCn1cc(C(=O)N[C@H](C)c2ccccc2)c(=O)c2cc(F)c(N3CCN(C)CC3)cc21 returned SW480 rereplic inconclusive, RORg inh -25.5%, MCF10A rerep inconclusive, IL1B secr inh -74.3* and VP16 counter 4.4%.
For C=C(C)CSc1nc2sc3c(c2c(=O)n1-c1ccc(OC)cc1)CCN(C)C3 the results were SW480 rereplic -10.6%, RORg inh -34.6%, MCF10A rerep 9.1%, IL1B secr inh 26.2 and VP16 counter 2.3%.
Screening CCN(CC)C[C@@H](O)CN1CCCCc2nc(C)c(C)cc21 returned RORg inh 1.0%[10 µM] and VP16 counter -8.1%[10 µM].
For O=c1c2ccccc2c(C=NCc2ccccn2)c(O)n1-c1ccccc1Cl the results were SW480 rereplic -0.8%, RORg inh 11.2µM*, MCF10A rerep 17.8%, IL1B secr inh 1.2 and VP16 counter inconclusive.
`CCN1C(=O)c2ccc(C(=O)Nc3ncc(C)s3)cc2C1=O` gave SW480 rereplic -0.4%, RORg inh -41.2%, MCF10A rerep -0.8%, IL1B secr inh -11.2 and VP16 counter inconclusive.
`CC1(C)Oc2cc(N)c([N+](=O)[O-])cc2O1` gave SW480 rereplic -8.7%, RORg inh 15.6%, MCF10A rerep -2.3%, IL1B secr inh -2.9 and VP16 counter 2.1%.
COc1ccc(OC)c2c(C)cc(C)nc12 was read as SW480 rereplic 2.5%, RORg inh 12.6µM*, MCF10A rerep -28.6%, IL1B secr inh -6.9 and VP16 counter -1.0%.
COc1ccc(C2=NN(CN3C(=O)C(=O)c4ccccc43)C(c3cccc([N+](=O)[O-])c3)C2)cc1 (stereo unspecified) was read as SW480 rereplic 10.8%, RORg inh -7.4%, MCF10A rerep inconclusive, IL1B secr inh -65.9* and VP16 counter 3.6%.
Screening CN(Cc1ccccc1)C(=O)c1ccco1 returned SW480 rereplic -3.6%, RORg inh 7.4%, MCF10A rerep -0.5%, IL1B secr inh -5.7 and VP16 counter -8.6%.
`Cc1cc(C(=O)CSc2nnc(C3CC3)n2C2CC2)c(C)n1C(C)C` gave SW480 rereplic 19.9%, MCF10A rerep 3.3% and IL1B secr inh -29.8.
For CC(C)c1nnc(NC(=O)CSc2nnc(-c3ccco3)o2)s1 the results were SW480 rereplic -2.9%, RORg inh 11.2µM*, MCF10A rerep -2.5%, IL1B secr inh 35.0 and VP16 counter 17.8µM*.
Screening Cc1cc(SCC(=O)c2cccs2)n2nc(C)c(-c3ccc(Cl)cc3)c2n1 returned SW480 rereplic 0.5%, RORg inh 1µM*, MCF10A rerep inconclusive, IL1B secr inh -7.4 and VP16 counter inconclusive.
Screening CC(=O)Oc1ccccc1/C=C/c1nc2ccccc2c(=O)o1 returned SW480 rereplic 4.0%, RORg inh 8.91µM*, MCF10A rerep 1.4%, IL1B secr inh 13.7 and VP16 counter 10µM*.
COC(=O)c1c(C)oc2ccc(N(C(=O)c3ccncc3)S(=O)(=O)c3ccc(C)cc3C)cc12 was read as SW480 rereplic 23.5%, RORg inh inconclusive, MCF10A rerep 14.6µM*, IL1B secr inh inconclusive and VP16 counter 4.47µM*.
`Cc1ccc(S(=O)(=O)N2CCCCC2C)cc1[N+](=O)[O-]` (stereo unspecified) gave SW480 rereplic -6.6%, RORg inh inconclusive, MCF10A rerep 13.5%, IL1B secr inh -7.2 and VP16 counter -14.6%.
Screening COC(=O)C/C=C\[C@@H](C)[C@@H]1C=C[C@H](OC(C)=O)[C@H](COC(C)=O)O1 returned RORg inh -15.0%[10 µM] and VP16 counter -2.0%[10 µM].
`O=C(Nc1nc(-c2ccc(Br)cc2)cs1)c1cccnc1` gave SW480 rereplic -0.3%, RORg inh -6.9%, MCF10A rerep -0.9%, IL1B secr inh -15.6 and VP16 counter 3.4%.
For O=C(O)c1cccc(Oc2ccc(C(=O)O)c([N+](=O)[O-])c2)c1 the results were SW480 rereplic -0.6%, MCF10A rerep -0.3% and IL1B secr inh -1.5.
Screening O=C(CCCN1C(=O)/C(=C/c2ccc(F)cc2)SC1=S)NC1CCS(=O)(=O)C1 (stereo unspecified) returned SW480 rereplic 1.9%, RORg inh 3.98µM*, MCF10A rerep inconclusive, IL1B secr inh 19.1 and VP16 counter 17.8µM*.
Cc1c(Cl)cccc1NC(=O)CSc1nnc(C)n1-c1ccccc1 was read as SW480 rereplic inconclusive, RORg inh 24.8%, MCF10A rerep 0.2%, IL1B secr inh -1.2 and VP16 counter 13.2%.
Screening O=C(NC(c1ccc2ccccc2n1)c1cccs1)C1CCN(Cc2cccc(C(F)(F)F)c2)CC1 (stereo unspecified) returned IL1B secr inh -66.1*.
Screening COC(=O)CC1C(=O)NCCN1C(=S)NC(=O)c1sc2ccccc2c1Cl (stereo unspecified) returned SW480 rereplic 2.5%, RORg inh 0.631µM*, MCF10A rerep -0.5%, IL1B secr inh 14.9 and VP16 counter 7.08µM*.
`C/C(=N\NC(=O)c1ccccc1C)c1ccc(NC(=O)c2cccs2)cc1` gave SW480 rereplic inconclusive, RORg inh inconclusive, MCF10A rerep -0.8%, IL1B secr inh 3.4 and VP16 counter 15.0%.
Screening CCc1nc2ccc(C(=O)N3CCN(S(=O)(=O)CC)CC3)cn2c1N(CC)CCOC returned IL1B secr inh 40.1.
Screening Cc1cc(CNC(=O)[C@H](C)[C@H]2C[C@]2(C)[C@H](NC(=O)OCc2ccccc2)c2ccccc2)nn1C returned RORg inh -2.2% and VP16 counter -8.5%.
